High-throughput results: PubChem BioAssay, several laboratories
Rv3671c inh – Rv3671c serine protease inhibitors, primary screen, biochemical, fluorescence polarization, M. tuberculosis H37Rv | AID 2606, 2010 | inhibition, % at 5.96 µM | hit rate 0.048% among 320,000; in the data active = inhibition above about 38%;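 also: extracellular domain of Rv3671c used as enzyme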
Target sequence (P9WHR9 whole entry, looked up, the tested form may be a part): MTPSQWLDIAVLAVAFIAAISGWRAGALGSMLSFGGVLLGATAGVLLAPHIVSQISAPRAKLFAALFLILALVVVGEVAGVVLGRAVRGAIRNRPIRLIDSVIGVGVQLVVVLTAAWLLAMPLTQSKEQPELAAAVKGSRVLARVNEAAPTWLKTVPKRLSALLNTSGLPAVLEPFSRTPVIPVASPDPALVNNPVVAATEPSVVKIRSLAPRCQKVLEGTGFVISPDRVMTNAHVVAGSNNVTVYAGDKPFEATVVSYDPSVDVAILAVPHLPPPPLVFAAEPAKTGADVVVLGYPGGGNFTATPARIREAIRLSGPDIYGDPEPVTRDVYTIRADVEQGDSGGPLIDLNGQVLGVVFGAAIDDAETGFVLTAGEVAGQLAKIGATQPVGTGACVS
Mtb bLac sens – beta-lactam sensitization of Mtb H37Rv, H37Rv | M. tuberculosis H37Rv growth with meropenem, percent inhibition | hit rate 0.27% among 330,000 | inhibition, % at 25 µM; call rule not given here;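 also: growth measured after seven days incubation then overnight dye step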
UGM FP inh – M. tuberculosis UGM enzyme inhibitors, primary screen, biochemical, fluorescence polarization, single point; UDP-galactopyranose mutase (Mycobacterium tuberculosis (strain ATCC 25618 / H37Rv)), …; purified UGM, fluorescence polarization probe displacement; inhibition, % at 10 µM; hit rate 0.06% among 320,000; in the data active = inhibition above about 10%, passing the limit was not always enough
GDH-TPI counter-1 – GDH-TPI coupling enzyme inhibitors, primary screen, artefact control for M. tuberculosis FBA inhibitor project, biochemical, absorbance, full deck. hit rate 1.2% among 360,000. inhibition, % at 4.8 µM. GDH-TPI coupled enzyme counterscreen, NADH absorbance; in the data active = inhibition above about 30%
RecA splice inh – Mtb RecA intein splicing inhibitors, primary screen, biochemical, fluorescence, HTS; Protein RecA (Mycobacterium tuberculosis (strain ATCC 25618 / H37Rv)), P9WHJ3; hit rate 0.75% among 290,000; inhibition, % (test concentration not listed); AID 2221, 2009; cell-free RecA intein splicing; in the data active = inhibition above about 30%
Mtb FBA inh – Mtb FBA enzyme inhibitors, primary screen, biochemical, fluorescence, strain H37Rv; purified M. tuberculosis FBA, fluorescence read-out; Fructose-bisphosphate aldolase (Mycobacterium tuberculosis (strain ATCC 25618 / H37Rv)), …; AID 588726, 2011; hit rate 2.3% among 360,000; inhibition, % at 1 µM
Mtb FBA confirm – M. tuberculosis aldolase blockers, biochemical, fluorescence, strain H37Rv, confirmation. AID 651616, 2012. inhibition, % at 1 µM. purified M. tuberculosis FBA, fluorescence read-out. hit rate 78% among 5,600. shares compounds with Mtb FBA inh
GDH-TPI counter-2 – GDH-TPI coupling enzyme inhibitors, artefact control for M. tuberculosis FBA inhibitor project, biochemical, fluorescence, high throughput; shares compounds with Mtb FBA inh; GDH-TPI coupled enzyme counterscreen; inhibition, % at 1 µM; hit rate 81% among 5,600; AID 652141, 2013; in the data active = inhibition above about 10%
Each line names hits and unclear results; the compound was inactive in the other large screens (follow-up assays come after a bar, where shown). Shown are actives, neighbours in structure and some others; about 4% of the full set was active somewhere. Rule as the data show it, unless noted: active = inhibition above about 27%; inactive = the rest.

CCOC(=O)c1[nH]c2ccc(OC)cc2c1NC(=O)C(C)N1CCSCC1 (centres undefined)	none (no result: Rv3671c inh, Mtb bLac sens, UGM FP inh, GDH-TPI counter-1, Mtb FBA inh)
O=c1c2ccccc2nc2c3ccccc3c(NCCO)nn12	Mtb FBA inh 33.1 | Mtb FBA confirm active | GDH-TPI counter-2 active
Cc1ccc(C2N(C)C(=O)c3ccccc3N2C)cc1 (centres undefined)	Mtb FBA inh 52 (no result: Rv3671c inh) | Mtb FBA confirm active | GDH-TPI counter-2 active
CSCC[C@H](NC(=O)c1ccc2c(c1)OCO2)c1nnc2ccccn12	none
CC1=NNC(=O)C1CC(=O)N/N=C/C(Br)=C/c1ccccc1 (centres undefined)	none
CN(C)CCNc1ncnc2c1ncn2[C@H]1CN(Cc2ccc(-c3ccccc3)cc2)C[C@@H](CO)O1	none (no result: Rv3671c inh, Mtb bLac sens, UGM FP inh, RecA splice inh)
Cc1c(C(=O)OCC(=O)N2C(C)CCCC2C)oc2ccccc12 (centres undefined)	none
CCc1ccccc1NC(=O)c1sc2nc(C)cc(C)c2c1N	none
CCCCNC(=O)Nc1nnc(-c2ccc(OCC)cc2)o1	Mtb FBA inh 29.0 (no result: RecA splice inh) | Mtb FBA confirm 70.0 | GDH-TPI counter-2 40.5
O=C(CN1CCCC1)Nc1ccc(-c2nc3cc(NC(=O)CN4CCCC4)ccc3o2)cc1	Mtb bLac sens inconclusive, Mtb FBA inh 107.0 | Mtb FBA confirm 29.8 | GDH-TPI counter-2 24.3
COc1ccc2cc(/C(C)=N/NC(=O)c3cc(-c4cccnc4)nc4ccccc34)ccc2c1	Mtb FBA inh 34 | Mtb FBA confirm 105 | GDH-TPI counter-2 89
Cc1cc(C)nc(SCc2cn3c(C)cccc3n2)n1	none
Cc1cc(OC(C(=O)O)c2ccccc2)c2c(C)c(Cc3ccccc3)c(=O)oc2c1 (centres undefined)	Mtb FBA inh 45.8 | Mtb FBA confirm inactive | GDH-TPI counter-2 inactive
O=C(NN1C(=O)NC2(CCCCC2)C1=O)c1ccc(-c2ccc(Cl)cc2)o1	Mtb FBA inh 34.7 (no result: RecA splice inh) | Mtb FBA confirm 157.3 | GDH-TPI counter-2 123.6
CCOC(=O)N1CCN(C(=O)c2cc(C)c3c(C)nn(-c4ccccc4)c3n2)CC1	Mtb FBA inh 66 | Mtb FBA confirm inactive | GDH-TPI counter-2 inactive
C=CCn1c(=O)c(C(=O)Nc2ccccc2O)c(O)c2ccccc21	Mtb FBA inh 29 | Mtb FBA confirm inactive | GDH-TPI counter-2 24
N#Cc1ccc(-c2ccc(OCC3CNC(=O)O3)cc2)cc1 (centres undefined)	Mtb FBA inh 44 | Mtb FBA confirm active | GDH-TPI counter-2 active
CCc1ccc(C(=O)CCC(=O)Nc2ccc(OC)c(S(=O)(=O)N3CCCCC3)c2)cc1	none (no result: RecA splice inh)
Oc1cccc(Nc2c3ccccc3nc3ccccc23)c1	Mtb FBA inh 65 | Mtb FBA confirm inactive | GDH-TPI counter-2 18
O=C(Nc1nnc([C@@H]2C[C@H](O)[C@@H](CO)O2)s1)Nc1ccccc1F	none (no result: Rv3671c inh, Mtb bLac sens, UGM FP inh, RecA splice inh)
Nc1c(C(=O)NCC2CCCO2)c2nc3ccccc3nc2n1Cc1ccco1 (centres undefined)	Mtb FBA inh 85.5 | Mtb FBA confirm inactive | GDH-TPI counter-2 inactive
COC(=O)/C=C1/S/C(=N/N=C/c2ccco2)NC1=O	none (no result: RecA splice inh)
CN(Cc1ccccc1)C(=O)c1[nH]cnc1C(=O)Nc1cccc(Cl)c1	none (no result: RecA splice inh)
C=C1CC[C@@H]2[C@](C)(CCC[C@@]2(C)/C=C/[C@@H](O)C(C)(C)O)[C@H]1CC(=O)NCCS(=O)(=O)O	none (no result: Rv3671c inh, Mtb bLac sens, UGM FP inh, RecA splice inh)
O=C(Nc1ccccc1Cl)c1cc(C2CCCN(C(=O)c3ccccc3)C2)on1 (centres undefined)	none (no result: Rv3671c inh, Mtb bLac sens, UGM FP inh, RecA splice inh)
CCc1cc(=O)oc2cc(C)cc(OCC(=O)NCC(O)c3ccccc3)c12 (centres undefined)	Mtb FBA inh 55.6 | Mtb FBA confirm 197.6 | GDH-TPI counter-2 167.8
COc1ccc2c(COC(=O)[C@H](C)NS(=O)(=O)c3ccccc3F)cc(=O)oc2c1	Mtb FBA inh 109.0 (no result: RecA splice inh) | Mtb FBA confirm active | GDH-TPI counter-2 152.9
Cc1c2ccncc2c(C)c2c1[nH]c1ccccc12	RecA splice inh inconclusive
C=C(C)CN1C(=O)C2(OCCO2)c2cc(Br)ccc21	none
CC(=O)Nc1cnc(/C=C\CCCO)cn1	Mtb FBA inh 31.6 (no result: Rv3671c inh, Mtb bLac sens, UGM FP inh, RecA splice inh) | Mtb FBA confirm inactive | GDH-TPI counter-2 inactive
Cc1nc2cc3ccccc3cc2c(=O)[nH]1	Mtb FBA inh 67 | Mtb FBA confirm inactive | GDH-TPI counter-2 inactive
